# Rows were chosen to be rich in hits. Some 3.2% of all compounds tested hit in one or more screens of this group.
# p53ts 39C tox: p53ts cell cytotoxicity, nonpermissive temperature; H1299-p53A138V viability at 39C, ATP luminescence, 24 h; Potency, µM (highest dose often 46.1 µM), without a hit: top-dose activity change, negative = cell killing, most hits filed as cytotoxic; 1.5% of 130,000 active; AID 902; further: potency means the concentration at half of the fitted maximal effect; on the % scale 0 is the no-effect control and ±100 the full control effect; nearly all actives have a fitted effect of over 55% in size
# Pol III holo inh: inhibitors of bacterial DNA polymerase III holoenzyme | 0.25% of 71,000 active | reconstituted DNA polymerase III holoenzyme replication, biochemical | AID 603 | Potency, µM (top dose mostly 57.1 µM), for the others: top-dose activity change, negative = inhibition; further: potency means the concentration at half of the fitted maximal effect; on the % scale 0 is the no-effect control and ±100 the full control effect
#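 Reconstituted *E. coli* holoenzyme (0.35 nM Pol III, 1 nM beta, 154 nM SSB, 2 nM primase) was preincubated with compound for 15 min at RT. Synthesis on 1.4 nM ssM13Gori ran 35 min, then was stopped with PicoGreen/EDTA and read as dsDNA fluorescence.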
# YjeE inh: YjeE (TsaE) inhibition, E. coli. P0AF67. purified YjeE enzyme, qHTS inhibition assay. Potency, µM. 0.05% of 71,000 active
#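 Purified YjeE (10 uM) with BODIPY Texas Red-labeled ADP probe (2 uM); compounds pin-transferred, 15 min at room temperature. Binding inhibition read as decreased fluorescence polarization; ADP titration as control.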
# Tau filament bind: binders of human tau filaments; P10636; recombinant tau filaments, thioflavin S fluorescence, 15 h; filaments grown with octadecylsulfate alongside compound; Potency, µM (top dose mostly 57.1 µM), without a hit: top-dose activity change, negative = inhibition; 2% of 71,000 active; AID 596;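 further: potency means the concentration at half of the fitted maximal effect; on the % scale 0 is the no-effect control and ±100 the full control effect; actives lower thioflavin S fluorescence by blocking filaments or displacing dye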
# Target sequence (P10636 whole entry, looked up): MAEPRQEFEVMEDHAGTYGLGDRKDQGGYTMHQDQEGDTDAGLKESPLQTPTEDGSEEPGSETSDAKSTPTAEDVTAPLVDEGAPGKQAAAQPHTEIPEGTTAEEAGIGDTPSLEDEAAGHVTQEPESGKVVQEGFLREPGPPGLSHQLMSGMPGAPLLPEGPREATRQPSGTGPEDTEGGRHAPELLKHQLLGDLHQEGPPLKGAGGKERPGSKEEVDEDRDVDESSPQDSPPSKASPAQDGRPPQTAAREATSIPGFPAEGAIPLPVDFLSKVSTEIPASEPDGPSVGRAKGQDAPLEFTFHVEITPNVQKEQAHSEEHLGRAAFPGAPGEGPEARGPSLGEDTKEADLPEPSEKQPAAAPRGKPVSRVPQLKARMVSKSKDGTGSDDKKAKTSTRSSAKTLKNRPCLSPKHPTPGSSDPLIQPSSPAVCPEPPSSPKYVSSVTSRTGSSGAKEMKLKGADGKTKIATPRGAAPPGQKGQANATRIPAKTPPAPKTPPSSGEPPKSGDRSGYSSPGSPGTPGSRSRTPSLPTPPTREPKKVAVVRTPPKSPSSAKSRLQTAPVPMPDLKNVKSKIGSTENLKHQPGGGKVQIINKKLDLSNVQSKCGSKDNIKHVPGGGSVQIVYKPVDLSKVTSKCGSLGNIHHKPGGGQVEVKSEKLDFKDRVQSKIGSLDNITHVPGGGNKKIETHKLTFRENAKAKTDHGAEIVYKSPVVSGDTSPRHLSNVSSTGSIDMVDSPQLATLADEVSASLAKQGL
#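 Thioflavine S fluorescence (ex 450, em 510 nm) reports filaments formed from 1 uM human tau plus 30 uM ODS over 15 h at 37 C (10 mM HEPES pH 7.4, 100 mM NaCl, 5 mM DTT); compounds displacing dye or blocking filaments lower signal.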
# p53ts 32C tox: p53ts cell cytotoxicity, permissive temperature | H1299-p53A138V at 32C, ATP luminescence viability, 24 h | Potency, µM (highest dose often 46.1 µM), for inactives: at the highest dose activity change, negative = cytotoxicity, usual class: cytotoxic | 0.93% of 130,000 active;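 further: potency means the concentration at half of the fitted maximal effect; 0% = DMSO and -100% = full killing by reference compound; nearly all actives have a fitted effect of over 55% in size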
#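 Viability by ATPlite luminescence after 24 h compound treatment (up to 46 uM) at the permissive 32C. Cells are H1299 carrying p53 A138V. Scale runs from DMSO basal to 100 uM tamoxifen as full kill; AC50 from Hill fits.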
# ERK AVP inh: blocks ERK signaling stimulated by vasopressin | HEK293-V1b, vasopressin-stimulated pERK AlphaScreen | Potency, µM (doses to about 57.5 µM), for the others: at the highest dose activity, negative = inhibition, hits mostly inhibitors | 0.99% of 72,000 active | AID 995; further: potency means the concentration at half of the fitted maximal effect; on the % scale 0 is the no-effect control and ±100 the full control effect; nearly all actives have a fitted effect of over 55% in size
#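 HEK293 cells stably expressing V1b receptor, preincubated 30 min at 37 °C with compound, then stimulated 5 min with 25 nM vasopressin. Phospho-ERK by AlphaScreen SureFire after 5 h RT; normalized to DMSO and vasopressin; AC50 by Hill fit.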
# Numbers without * were called inactive; i = inactive; ? = inconclusive; . = not tested or not shown; ! = not active in a repeat; [ ] = another dose, or the depositor's remark. The call rests on the fitted dose curve; in most records, active means well fitted curve in the direction sought with a large enough effect; inconclusive means small, poorly fitted or top-dose-only effect, or another doubt; inactive means no such curve, though single readings can be large; an effect the other way counts as inactive or inconclusive.
SMILES,p53ts 39C tox,Pol III holo inh,YjeE inh,Tau filament bind,p53ts 32C tox,ERK AVP inh
COc1ccc(NS(=O)(=O)c2ccc(I)cc2)cc1N1CCN(C)CC1,-28.1%,-3.6%,i,39.8µM*,-5.3%,8.6%
Cc1ccc(-c2cn3nc(N4CCC(C(=O)Nc5ccccc5C)CC4)sc3n2)cc1,.,.,.,.,1.7%,.
COc1ccccc1OCC(=O)Nc1ccccn1,7.94µM*,-1.1%,i,4.5%,10µM*,1.7%
CCCCN1C(=O)c2[nH]nc(-c3ccccc3O)c2C1c1ccc(OCc2ccccc2)cc1 (stereo not given),12.6µM*,.,.,.,23.6%,.
Cc1cc(C)c(NC(=O)Cn2c(=O)n(Cc3ccc(C(=O)NCc4ccc5c(c4)OCO5)cc3)c(=O)c3ccccc32)c(C)c1,5.01µM*,.,.,.,?,.
COc1ccccc1-c1cc(C(F)(F)F)nc(S(=O)(=O)CCCC(=O)Nc2cc(OC)c(OC)c(OC)c2)n1,5.01µM*,.,.,.,6.31µM*,.
Oc1ccc(/C=C/c2cc(O)cc(O)c2)cc1,6.31µM*,-8.5%,i,2.5%,10µM*!,-11.9%
CC(C)Cn1c2nc3ccccc3nc2c2c(=O)n(CCN3CCOCC3)cnc21,-3.9%,-1.9%,i,25.1µM*,0.6%,-27.6%
CCN1C(=O)C(Cc2nc3ccccc3c(=O)n2-c2ccccc2)c2cc(Br)ccc21 (stereo not given),-19.0%,.,.,.,21.8%,.
CCN1C(=S)SC(=O)C1=C1C=C(C)N(Cc2ccco2)C(C)=C1,-1.5%,-4.1%,i,58.7%,6.6%,-21.3%
CC1CCCCN1C(=O)CSc1nc2ccccc2nc1Cc1ccccc1 (stereo not given),2.2%,.,.,.,28.2%,.
COc1ccc(OCC(=O)Nc2ccc3c(c2)nc2n3CCSC2)cc1,-12.3%,-3.5%,i,-0.4%,-3.9%,?
O=C(NCCN1CCN(c2ccccc2)CC1)c1cccn2c(=O)c3cc(Cl)ccc3nc12,0.8%,-0.5%,i,15.8µM*,8.6%,-15.7%
Cc1cc(C(=O)Nc2sc3c(c2C#N)CCCC3)no1,12.6µM*,-4.0%,i,-0.8%,6.31µM*,-12.3%
CCN(CC)c1ccc(NC(=O)c2cc(CN3CCCC3)on2)c(C)c1,-8.6%,.,.,.,-7.9%,.
N=c1c(C(=O)NCc2ccc(F)cc2)cc2c(=O)n3ccccc3nc2n1CCCN1CCOCC1,8.6%,-4.3%,i,0.794µM*,-9.9%,8.2%
Cc1cccc(NS(=O)(=O)Cc2ccccc2)n1,-1.7%,.,.,.,7.6%,.
COc1cccc(-c2nc(-c3ccc(Br)o3)no2)c1,12.6µM*,.,.,.,?,.
COc1cc(-c2ccc(N=C=O)c(OC)c2)ccc1N=C=O,8.9%,-5.2%,i,15.8µM*,-19.0%[1.84 µM],-8.1%
CCCSc1nc(C)c(-c2csc(C(C#N)=C3CCCC3)n2)cc1C#N,4.6%,-1.9%,i,15.8µM*,-3.0%,9.5%
Nc1ncc(S(=O)(=O)NCc2ccccc2)cn1,-12.2%,.,.,.,6.4%,.
CCCCN(CC)CCCNC(=O)c1c(C)oc2ncnc(N3CCOCC3)c12,4.7%,.,.,.,0.5%,.
CC1=C(\C=C/C(C)=C/C=C\C(C)=C\CO)C(C)(C)CCC1,.,-1.8%,i,?,.,.
Fc1cccc(CSc2nc3ccncc3[nH]2)c1,10µM*,-10.4%,i,-0.8%,5.01µM*,-12.6%
CCOC(=O)c1cc(-c2ccc(C)cc2)n(CC(=O)Nc2ccc(OC)c(Cl)c2)c1C,7.94µM*,.,.,.,?,.
SMILES,p53ts 39C tox,Pol III holo inh,YjeE inh,Tau filament bind,p53ts 32C tox,ERK AVP inh
COCCCNC(=O)CCc1c(C)nc2nc(-c3cc(OC)cc(OC)c3)nn2c1C,-13.8%,.,.,.,7.9%,.
COc1cccc2sc(Nc3nnc(-c4cccs4)o3)nc12,12.6µM*,5.6%,i,52.1%,?,7.6%
CCOc1ccc(C(=O)c2cn(Cc3ccc(Cl)cc3)c3cc(OC)c(OC)cc3c2=O)cc1,-12.1%,.,.,.,23.1%,.
CC(C)c1ccc(NC(=O)C2CCCN(S(=O)(=O)c3cccc4cccnc34)C2)cc1 (stereo not given),-3.0%,.,.,.,-7.5%,.
O=C(Nc1nc(-c2ccncc2)cs1)c1ccco1,-1.6%,-6.4%,i,12.6µM*,2.3%,-25.4%
COC(=O)c1c(SCC(=O)Nc2cc(C)cc(C)c2)[nH]c2ccccc2c1=O,12.6µM*,.,.,.,?,.
O=C(O)c1ccc2cc(-c3ccc(O)c(C45CC6CC(CC(C6)C4)C5)c3)ccc2c1,?,.,.,.,20µM*,?
Cc1ccc(NC(=O)c2ccccc2)s1,7.94µM*,0.5%,i,-12.7%,3.98µM*,-15.0%
Cc1ccc(Nc2cc(C)nc3nc(Cc4ccc(Cl)cc4)nn23)cc1,-13.8%,.,.,.,71.0%,.
c1ccc(CNc2nc(-c3ccoc3)nc3ccccc23)cc1,-12.6%,1.5%,i,15.8µM*,-5.3%,-24.5%
COC(=O)c1[nH]c2ccc(C)cc2c1NC(=O)CN1CCN(c2ccccc2)CC1,0.6%,7.8%,i,25.8%,-28.8%,12.6µM*
COc1ccccc1-c1nc(NCc2cnc(C)cn2)c2ccccc2n1,3.5%,-10.3%,i,?,-6.8%,-9.7%
CN(C)C(=O)c1ccc(-c2nccc(NCc3cccs3)n2)cc1,-13.1%,-3.7%,i,0.2%,5.9%,?
CCOc1ccc(-c2nc(C#N)c(N3CCOCC3)o2)cc1,-5.3%,0.3%,i,16.3%,12.7%,?
O=c1[nH][nH]c(=S)c(=O)[nH]1,11.5%[9.22 µM],0.4%[11.4 µM],i,-5.8%[11.4 µM],7.0%[9.22 µM],8.1%[11.5 µM]
Cc1ccc2nc(-c3ccccn3)oc2c1,5.01µM*,-9.5%,i,-0.4%,3.16µM*,-2.9%
Cc1ccc(NC(=O)Cn2c(=O)n(Cc3ccco3)c(=O)c3ccc(C(=O)NC4CCCC4)cc32)c(C)c1,12.6µM*,.,.,.,-26.5%,.
O=c1cc(-c2ccccc2)n2c(SCc3ccc(Cl)cc3)nnc2[nH]1,6.4%,.,.,.,-4.3%,.
CC1CCC/C(=C\Nc2ccc3c(c2)OCO3)C1=O (stereo not given),-14.6%,-0.6%,i,25.1µM*,-23.9%,-29.1%
O=C1CN(CC(=O)N2CCCCC2)c2ccccc2O1,9.5%,-3.6%,i,31.6µM*,-3.1%,-18.6%
CC(C)(C)OC(=O)NCCCCCc1nnc(SCC(=O)Nc2cccc(Cl)c2)o1,-23.4%,-0.3%,i,-0.3%,-17.1%,25.1µM*
COc1cccc(NC(=O)c2cc3c(=O)n(C)c4ccccc4c3n2C)c1,-9.6%,.,.,.,3.7%,.
O=C1c2ccccc2-c2nc3ncnn3c(-c3ccccc3Cl)c21,-8.0%,-7.7%,i,12.6µM*,5.5%,-21.0%
c1ccc(-c2cn3nc(-c4ccccc4)sc3n2)cc1,?,1.2%,i,1.0%,1µM*,23.0%
CCCN(CCC)C(=O)Cn1c(=O)n(-c2cccc(C)c2)c(=O)c2c1c1cc(OC)ccc1n2C,18.1%,.,.,.,12.3%,.
COc1ccc(-c2cc(C(F)(F)F)nc(S(=O)(=O)CCC(=O)N3CCOCC3)n2)cc1,?,-10.7%,i,327.7%,5.01µM*,6.4%

# Screens deposited in PubChem by National Center for Advancing Translational Sciences (NCATS).
